Test systems include NCI-H23 lung; NCI-H322M lung; HOP-62 NSCLC; NCI-H460 lung; HOP-92 NSCLC; NCI-H522 lung; A549/ATCC NSCLC; 786-0 renal; COLO 205 colon; DU-145 prostate; K-562 leukemia; MALME-3M melanoma; MDA-MB-231 breast; RXF 393 renal; SF-268 CNS; SF-295 CNS; SF-539 CNS; UACC-257 melanoma; M14 melanoma; NCI-H226 lung.
What all share (assay): NCI-60 one-dose screen, 48 h (100 = growth as untreated, 0 = no growth, -100 = all killed)
Common to all, as to settings: 10 µM unless noted

These results are taken from PubChem BioAssay (NCI).

The panel holds about 83,000 compounds, 20% with a hit somewhere; the sample as a whole holds those more often.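 Cells were grown in 96-well plates and exposed to the test compound at a single concentration for 48 hours; results are reported as percent growth, with values below 10 considered active.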 A number with no mark means an inactive call. Calls of active or inactive are those of the source.

For `c1ccc(-c2cccc(-c3ccccn3)n2)nc1`, the growth is 21.3% with NCI-H23 lung; 26.9% in the assay on NCI-H322M lung; 7.3% (active) in the assay on HOP-62 NSCLC; 3.53% (active) in the assay with NCI-H460 lung; 42.4% with HOP-92 NSCLC; 18.3% in the assay on NCI-H522 lung. For the same molecule, the growth in the assay on A549/ATCC NSCLC is 9.52% (active); in the assay with 786-0 renal, 16.2%; in the assay on COLO 205 colon it was 4.26% (active); with DU-145 prostate, 17.8%; in the assay with K-562 leukemia, 4.95% (active); with MALME-3M melanoma, 3.68% (active). Also, the growth with MDA-MB-231 breast is 44.1%; in the assay with RXF 393 renal it was 26.2%; in the assay on SF-268 CNS it was 19.9%; with SF-295 CNS it was 19.5%; in the assay with SF-539 CNS it was 5.87% (active); in the assay on UACC-257 melanoma, -4.86% (active). In the assay with M14 melanoma, the growth is -17.8% (active).
Regarding `CCOC(=O)/C(=C\c1ccc2ccccc2c1)P(=O)(OCC)OCC`, the growth is 41.1% with NCI-H23 lung; 55.7% with NCI-H226 lung; 70% in the assay on NCI-H322M lung; 40.7% with HOP-92 NSCLC; -31.7% (active) in the assay on NCI-H522 lung; 55.8% in the assay with A549/ATCC NSCLC. The growth in the assay on 786-0 renal is 11.6%; in the assay with COLO 205 colon it was 42.2%; in the assay on K-562 leukemia it was 11.8%; in the assay on MALME-3M melanoma it was 72.1%; with MDA-MB-231 breast, 16.3%; in the assay with RXF 393 renal, -23.4% (active). For the same molecule, the growth in the assay on SF-268 CNS was 42.6%; with SF-295 CNS it was 60.1%; in the assay on SF-539 CNS, 28.9%; in the assay on UACC-257 melanoma, 63.8%; with M14 melanoma, 31.7%.
On to `CCCCCC/C=C1\CCC(CN2CCCC2)C1=O` (stereo not given), for which the growth in the assay on NCI-H23 lung is 99.9%; in the assay with NCI-H226 lung it was 95.5%; with NCI-H322M lung, 106%; with NCI-H460 lung it was 102%; in the assay with HOP-92 NSCLC, 90.5%; in the assay on NCI-H522 lung, 93.5%. For the same molecule, the growth is 93% with A549/ATCC NSCLC; 77.4% in the assay with 786-0 renal; 107% with DU-145 prostate; 57.3% in the assay on K-562 leukemia; 119% in the assay with MALME-3M melanoma; 102% in the assay with MDA-MB-231 breast. Moreover, the growth with RXF 393 renal is 95.6%; in the assay on SF-268 CNS, 102%; in the assay with SF-295 CNS, 111%; with SF-539 CNS it was 114%; in the assay with UACC-257 melanoma, 92.1%; in the assay with M14 melanoma, 93.3%.
As for `CCN(CC)c1ccc(/C=C\C(=O)c2ccc(NC(C)=O)cc2)cc1`, the growth was 75.2% with NCI-H23 lung; 99.6% in the assay with NCI-H226 lung; 111% with NCI-H322M lung; 82.2% in the assay on NCI-H460 lung; 70.9% in the assay on HOP-92 NSCLC; 56.8% with A549/ATCC NSCLC. Further, the growth is 49.4% in the assay with COLO 205 colon; 60.1% in the assay with DU-145 prostate; 117% with MALME-3M melanoma; 65.7% with MDA-MB-231 breast; 79.4% in the assay with RXF 393 renal; 83.6% in the assay on SF-268 CNS. The growth in the assay with SF-295 CNS was 35.6%; in the assay with SF-539 CNS, 67.3%; in the assay with UACC-257 melanoma, 78.3%.
Regarding `COC(=O)C(=[N+]=[N-])C(=O)c1ccc([N+](=O)[O-])o1`, the growth with NCI-H23 lung was 77.6%; in the assay with NCI-H322M lung, 103%; in the assay on HOP-62 NSCLC it was 89.7%; with NCI-H460 lung, 94%; in the assay on HOP-92 NSCLC, 83.1%; with NCI-H522 lung it was -61.8% (active). The growth in the assay with A549/ATCC NSCLC was 65.2%; in the assay with 786-0 renal it was 107%; in the assay on COLO 205 colon, 23%; in the assay with DU-145 prostate it was 104%; in the assay with K-562 leukemia, 81.6%; with MALME-3M melanoma, 25.4%. The growth with MDA-MB-231 breast is 97.6%; in the assay on RXF 393 renal, 81.3%; with SF-268 CNS, 92.4%; in the assay on SF-295 CNS, 108%; in the assay with SF-539 CNS, 104%; in the assay with UACC-257 melanoma, 61.5%. In addition, the growth with M14 melanoma is 89.6%.
With `CCSc1nc2ccccc2o1`, the growth in the assay on NCI-H23 lung was 107%; in the assay on NCI-H322M lung it was 120%; in the assay on HOP-62 NSCLC it was 99.4%; in the assay on NCI-H460 lung, 103%; with HOP-92 NSCLC, 81.8%; with NCI-H522 lung it was 94.3%. Moreover, the growth with A549/ATCC NSCLC was 96.1%; in the assay with 786-0 renal it was 106%; in the assay on COLO 205 colon it was 113%; with DU-145 prostate it was 111%; with K-562 leukemia it was 100%; with MALME-3M melanoma it was 118%. Also, the growth in the assay on MDA-MB-231 breast was 112%; in the assay with RXF 393 renal, 110%; with SF-268 CNS it was 96.1%; in the assay on SF-295 CNS, 113%; in the assay on SF-539 CNS it was 96.3%; with UACC-257 melanoma, 106%. Moreover, in the assay on M14 melanoma, the growth was 109%.
On to `Nc1nc(-c2ccccc2)nc(N)c1N=O`, for which the growth in the assay with NCI-H23 lung was 97.3%; in the assay with NCI-H226 lung it was 90.4%; with NCI-H322M lung it was 100%; with NCI-H460 lung, 23.8%; in the assay on HOP-92 NSCLC, 65.3%; in the assay on NCI-H522 lung, -7.61% (active). The growth in the assay on A549/ATCC NSCLC is 66%; in the assay on 786-0 renal it was 83.6%; in the assay on DU-145 prostate it was 88.8%; in the assay with K-562 leukemia, 31.7%; in the assay on MALME-3M melanoma, 91.3%; in the assay on MDA-MB-231 breast, 93.8%. In addition, the growth was 63.9% with RXF 393 renal; 77.2% in the assay with SF-268 CNS; 108% in the assay on SF-295 CNS; 77.5% in the assay on SF-539 CNS; 54.4% in the assay on UACC-257 melanoma; 67.3% in the assay with M14 melanoma.
Regarding `O=[N+]([O-])CC(O)c1ccccc1` (stereo not given), the growth in the assay with NCI-H23 lung was 93.1%; in the assay with NCI-H226 lung it was 97.9%; with NCI-H322M lung, 118%; in the assay with NCI-H460 lung it was 101%; with NCI-H522 lung it was 97.3%; in the assay on 786-0 renal, 80.3%. The growth is 113% with COLO 205 colon; 109% in the assay with DU-145 prostate; 99.4% in the assay on K-562 leukemia; 122% with MALME-3M melanoma; 87.6% in the assay on MDA-MB-231 breast; 112% with RXF 393 renal. For the same molecule, the growth with SF-268 CNS is 100%; in the assay with SF-295 CNS, 113%; with SF-539 CNS, 103%; with UACC-257 melanoma it was 88.7%; in the assay with M14 melanoma, 97.6%.
Take `O=C(O)c1cccc2cccc(-c3c4ccc(=O)c(O)c-4oc4c(O)c(O)ccc34)c12`: the growth is 89.3% in the assay with NCI-H23 lung; 95.5% in the assay with NCI-H226 lung; 97.2% with NCI-H322M lung; 93.8% with HOP-92 NSCLC; 90.9% in the assay with NCI-H522 lung; 96.4% in the assay on A549/ATCC NSCLC. Also, the growth with 786-0 renal was 98.8%; with COLO 205 colon, 111%; in the assay with DU-145 prostate, 98.2%; with K-562 leukemia, 70.6%; in the assay with MALME-3M melanoma, 102%; in the assay on MDA-MB-231 breast it was 83%. In addition, the growth in the assay with RXF 393 renal was 94.4%; in the assay with SF-268 CNS it was 92.8%; in the assay on SF-295 CNS, 103%; in the assay with SF-539 CNS it was 89.4%; in the assay with UACC-257 melanoma, 110%; in the assay on M14 melanoma it was 92.5%.
